The target in experiment [1] is Tyrosine-protein kinase receptor UFO (Homo sapiens) (UniProt P30530). Conditions: at 1 µM.
The target of experiment [2] is Tyrosine-protein kinase Blk (Homo sapiens) (UniProt P51451). Conditions: at 0.1 µM.
Experiment [3] shares this target. Particulars: at 1 µM.
The target of experiment [4] is T1, Cytoplasmic tyrosine-protein kinase BMX (Homo sapiens) (UniProt P51813).
T1 sequence (whole entry): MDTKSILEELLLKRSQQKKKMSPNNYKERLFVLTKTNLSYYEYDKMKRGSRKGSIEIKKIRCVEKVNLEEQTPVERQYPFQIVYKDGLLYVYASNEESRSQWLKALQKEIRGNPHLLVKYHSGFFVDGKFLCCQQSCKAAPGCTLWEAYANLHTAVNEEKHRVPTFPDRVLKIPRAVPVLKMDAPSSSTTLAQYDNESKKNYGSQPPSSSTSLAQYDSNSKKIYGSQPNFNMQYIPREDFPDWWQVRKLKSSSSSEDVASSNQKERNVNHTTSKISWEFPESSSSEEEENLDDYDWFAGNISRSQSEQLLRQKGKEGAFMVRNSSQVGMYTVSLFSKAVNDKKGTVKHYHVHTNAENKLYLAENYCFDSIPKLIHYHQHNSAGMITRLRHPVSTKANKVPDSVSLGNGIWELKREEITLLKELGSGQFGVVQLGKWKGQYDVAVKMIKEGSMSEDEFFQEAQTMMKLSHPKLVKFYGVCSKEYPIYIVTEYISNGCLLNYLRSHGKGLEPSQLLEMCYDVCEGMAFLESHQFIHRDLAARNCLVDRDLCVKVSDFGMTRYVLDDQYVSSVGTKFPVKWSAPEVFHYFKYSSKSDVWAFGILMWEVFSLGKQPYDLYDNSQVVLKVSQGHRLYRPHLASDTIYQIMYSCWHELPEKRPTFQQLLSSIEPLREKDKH
Particulars: at 0.1 µM.

The target in experiment [5] is T1, Cytoplasmic tyrosine-protein kinase BMX (Homo sapiens). Particulars: at 1 µM.
Experiment [6] concerns the target Protein-tyrosine kinase 6 (Homo sapiens) (UniProt Q13882). Particulars: at 0.1 µM.
Experiment [7] has the same target. Conditions: at 1 µM.
Experiment [8] has as its target Tyrosine-protein kinase BTK (Homo sapiens) (UniProt Q06187). Conditions: at 0.1 µM.
The target is the same in experiment [9]. Conditions: at 1 µM.
Experiment [10] has as its target Tyrosine-protein kinase CSK (Homo sapiens) (UniProt P41240). Conditions: at 0.1 µM.
Experiment [11] has the same target. Conditions: at 1 µM.
Experiment [12] concerns the target T2, Discoidin domain-containing receptor 2 (Homo sapiens) (UniProt Q16832).
T2 sequence (whole entry): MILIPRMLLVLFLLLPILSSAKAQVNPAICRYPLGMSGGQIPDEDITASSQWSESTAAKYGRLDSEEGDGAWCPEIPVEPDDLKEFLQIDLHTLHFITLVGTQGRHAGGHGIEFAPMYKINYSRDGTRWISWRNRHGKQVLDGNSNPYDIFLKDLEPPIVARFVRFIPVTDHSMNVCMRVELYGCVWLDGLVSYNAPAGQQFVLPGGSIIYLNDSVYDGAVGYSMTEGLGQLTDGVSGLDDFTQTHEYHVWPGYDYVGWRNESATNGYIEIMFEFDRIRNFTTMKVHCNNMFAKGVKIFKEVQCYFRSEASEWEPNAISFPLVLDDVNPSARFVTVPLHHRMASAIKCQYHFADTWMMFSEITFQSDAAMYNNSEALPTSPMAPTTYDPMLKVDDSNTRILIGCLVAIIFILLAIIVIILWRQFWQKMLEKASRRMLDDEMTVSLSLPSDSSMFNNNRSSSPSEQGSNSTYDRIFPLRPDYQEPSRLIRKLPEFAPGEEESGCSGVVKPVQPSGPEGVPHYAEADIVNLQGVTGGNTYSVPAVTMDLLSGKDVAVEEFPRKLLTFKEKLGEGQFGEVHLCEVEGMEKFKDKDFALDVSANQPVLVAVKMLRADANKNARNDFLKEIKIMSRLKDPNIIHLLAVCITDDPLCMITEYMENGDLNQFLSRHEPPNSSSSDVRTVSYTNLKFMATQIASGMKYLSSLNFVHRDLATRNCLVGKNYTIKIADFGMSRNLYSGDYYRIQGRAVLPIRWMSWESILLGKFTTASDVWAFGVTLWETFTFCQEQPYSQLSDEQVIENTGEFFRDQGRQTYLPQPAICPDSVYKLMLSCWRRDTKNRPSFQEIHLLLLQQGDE
Conditions: at 0.1 µM.

In experiment [13] the target is T2, Discoidin domain-containing receptor 2 (Homo sapiens). Conditions: at 1 µM.
Experiment [14] concerns the target Epidermal growth factor receptor (Homo sapiens) (UniProt P00533). Conditions: at 0.1 µM.
Experiment [15] has the same target. Conditions: at 1 µM.
Experiment [16] has as its system Epidermal growth factor receptor (Homo sapiens), P00533 [L858R]. Particulars: at 0.1 µM.
Experiment [17] has the same test system. Particulars: at 1 µM.
For experiment [18], the system named is Epidermal growth factor receptor (Homo sapiens), P00533 [L861Q]. Conditions: at 0.1 µM.
Experiment [19] has the same test system. Particulars: at 1 µM.
Experiment [20] has as its system Epidermal growth factor receptor (Homo sapiens), P00533 [T790M]. Conditions: at 0.1 µM.

One may read the inhibition as the drop in the measured response relative to a control, in per cent.

Sequence of Tyrosine-protein kinase CSK (Homo sapiens) (P41240 2-450 limits assumed): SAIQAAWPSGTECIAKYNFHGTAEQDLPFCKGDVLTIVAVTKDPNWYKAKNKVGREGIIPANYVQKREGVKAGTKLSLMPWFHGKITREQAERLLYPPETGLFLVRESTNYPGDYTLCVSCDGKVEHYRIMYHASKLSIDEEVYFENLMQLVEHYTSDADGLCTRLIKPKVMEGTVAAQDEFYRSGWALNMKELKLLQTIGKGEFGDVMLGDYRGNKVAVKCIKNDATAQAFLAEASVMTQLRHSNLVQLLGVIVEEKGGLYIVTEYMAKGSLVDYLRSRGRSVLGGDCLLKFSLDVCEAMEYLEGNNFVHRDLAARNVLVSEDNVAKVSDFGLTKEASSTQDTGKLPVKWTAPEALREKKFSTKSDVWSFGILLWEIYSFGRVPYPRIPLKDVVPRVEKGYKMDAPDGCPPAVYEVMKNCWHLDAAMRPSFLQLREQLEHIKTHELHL
Sequence of Epidermal growth factor receptor (Homo sapiens) (P00533 whole entry): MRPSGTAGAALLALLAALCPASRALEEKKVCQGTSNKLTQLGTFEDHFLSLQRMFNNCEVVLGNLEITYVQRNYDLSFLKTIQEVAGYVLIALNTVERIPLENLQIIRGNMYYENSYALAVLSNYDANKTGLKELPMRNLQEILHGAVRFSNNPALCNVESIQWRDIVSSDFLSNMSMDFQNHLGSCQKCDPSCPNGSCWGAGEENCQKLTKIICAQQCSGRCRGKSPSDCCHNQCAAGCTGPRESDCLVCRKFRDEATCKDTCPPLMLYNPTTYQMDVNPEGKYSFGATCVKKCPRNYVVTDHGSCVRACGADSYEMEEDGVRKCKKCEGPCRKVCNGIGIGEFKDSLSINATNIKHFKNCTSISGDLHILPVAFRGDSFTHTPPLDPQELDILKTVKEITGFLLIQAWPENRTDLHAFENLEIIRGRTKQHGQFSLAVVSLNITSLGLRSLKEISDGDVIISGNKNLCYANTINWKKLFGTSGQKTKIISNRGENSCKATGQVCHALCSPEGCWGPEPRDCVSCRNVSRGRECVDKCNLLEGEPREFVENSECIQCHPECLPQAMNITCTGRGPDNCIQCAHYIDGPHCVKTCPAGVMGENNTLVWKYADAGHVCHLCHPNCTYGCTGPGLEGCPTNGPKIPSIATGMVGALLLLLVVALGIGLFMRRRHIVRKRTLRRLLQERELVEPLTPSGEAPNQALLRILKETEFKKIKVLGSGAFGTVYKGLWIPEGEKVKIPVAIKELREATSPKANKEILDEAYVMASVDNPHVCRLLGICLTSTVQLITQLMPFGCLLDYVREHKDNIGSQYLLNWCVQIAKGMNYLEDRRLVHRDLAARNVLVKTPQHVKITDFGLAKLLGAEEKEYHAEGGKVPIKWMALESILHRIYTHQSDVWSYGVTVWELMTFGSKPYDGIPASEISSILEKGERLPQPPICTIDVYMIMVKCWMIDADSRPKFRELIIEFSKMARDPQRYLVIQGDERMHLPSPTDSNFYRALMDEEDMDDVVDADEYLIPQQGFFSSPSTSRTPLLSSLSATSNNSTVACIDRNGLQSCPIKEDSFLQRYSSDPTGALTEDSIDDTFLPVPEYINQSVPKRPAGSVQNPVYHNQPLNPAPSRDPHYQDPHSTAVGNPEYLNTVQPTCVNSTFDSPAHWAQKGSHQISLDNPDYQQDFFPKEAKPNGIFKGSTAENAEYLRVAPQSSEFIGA
Sequence of Tyrosine-protein kinase Blk (Homo sapiens) (P51451 2-505 limits assumed): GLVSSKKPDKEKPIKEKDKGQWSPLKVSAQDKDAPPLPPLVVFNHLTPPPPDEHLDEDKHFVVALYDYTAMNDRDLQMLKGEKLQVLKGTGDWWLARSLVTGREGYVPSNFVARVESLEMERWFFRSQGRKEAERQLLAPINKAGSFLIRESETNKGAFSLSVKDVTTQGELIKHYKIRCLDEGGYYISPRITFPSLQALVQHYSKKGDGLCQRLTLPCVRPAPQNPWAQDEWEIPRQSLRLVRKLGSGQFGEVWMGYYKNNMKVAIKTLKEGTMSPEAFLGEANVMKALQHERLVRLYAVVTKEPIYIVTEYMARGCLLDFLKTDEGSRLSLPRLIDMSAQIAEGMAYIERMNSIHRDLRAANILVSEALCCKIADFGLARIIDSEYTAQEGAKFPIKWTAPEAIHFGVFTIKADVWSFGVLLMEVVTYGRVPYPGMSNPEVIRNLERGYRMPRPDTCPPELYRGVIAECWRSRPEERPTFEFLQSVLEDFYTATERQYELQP
Sequence of Tyrosine-protein kinase receptor UFO (Homo sapiens) (P30530 whole entry): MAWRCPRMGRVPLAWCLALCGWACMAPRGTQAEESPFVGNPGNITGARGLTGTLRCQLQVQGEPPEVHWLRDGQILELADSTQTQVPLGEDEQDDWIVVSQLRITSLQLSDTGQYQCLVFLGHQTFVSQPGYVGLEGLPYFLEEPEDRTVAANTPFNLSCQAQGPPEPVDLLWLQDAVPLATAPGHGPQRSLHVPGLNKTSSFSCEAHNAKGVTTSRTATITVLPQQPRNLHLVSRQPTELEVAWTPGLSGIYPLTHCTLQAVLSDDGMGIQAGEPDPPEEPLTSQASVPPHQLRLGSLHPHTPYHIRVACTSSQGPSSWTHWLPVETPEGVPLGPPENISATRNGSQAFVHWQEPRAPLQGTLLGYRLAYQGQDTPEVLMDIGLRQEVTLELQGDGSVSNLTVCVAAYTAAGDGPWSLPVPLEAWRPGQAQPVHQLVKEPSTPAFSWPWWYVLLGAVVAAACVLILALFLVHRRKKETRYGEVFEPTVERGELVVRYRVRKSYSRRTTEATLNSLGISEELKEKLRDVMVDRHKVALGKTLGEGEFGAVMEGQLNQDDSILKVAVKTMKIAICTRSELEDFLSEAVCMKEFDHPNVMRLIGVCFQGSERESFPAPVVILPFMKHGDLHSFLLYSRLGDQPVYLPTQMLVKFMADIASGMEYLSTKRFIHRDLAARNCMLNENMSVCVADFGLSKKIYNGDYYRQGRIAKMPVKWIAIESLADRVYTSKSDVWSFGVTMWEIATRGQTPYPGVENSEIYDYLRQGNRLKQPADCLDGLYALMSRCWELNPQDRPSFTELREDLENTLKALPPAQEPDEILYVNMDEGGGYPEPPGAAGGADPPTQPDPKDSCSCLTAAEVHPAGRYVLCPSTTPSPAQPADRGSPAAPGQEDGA
Sequence of Tyrosine-protein kinase BTK (Homo sapiens) (Q06187 whole entry): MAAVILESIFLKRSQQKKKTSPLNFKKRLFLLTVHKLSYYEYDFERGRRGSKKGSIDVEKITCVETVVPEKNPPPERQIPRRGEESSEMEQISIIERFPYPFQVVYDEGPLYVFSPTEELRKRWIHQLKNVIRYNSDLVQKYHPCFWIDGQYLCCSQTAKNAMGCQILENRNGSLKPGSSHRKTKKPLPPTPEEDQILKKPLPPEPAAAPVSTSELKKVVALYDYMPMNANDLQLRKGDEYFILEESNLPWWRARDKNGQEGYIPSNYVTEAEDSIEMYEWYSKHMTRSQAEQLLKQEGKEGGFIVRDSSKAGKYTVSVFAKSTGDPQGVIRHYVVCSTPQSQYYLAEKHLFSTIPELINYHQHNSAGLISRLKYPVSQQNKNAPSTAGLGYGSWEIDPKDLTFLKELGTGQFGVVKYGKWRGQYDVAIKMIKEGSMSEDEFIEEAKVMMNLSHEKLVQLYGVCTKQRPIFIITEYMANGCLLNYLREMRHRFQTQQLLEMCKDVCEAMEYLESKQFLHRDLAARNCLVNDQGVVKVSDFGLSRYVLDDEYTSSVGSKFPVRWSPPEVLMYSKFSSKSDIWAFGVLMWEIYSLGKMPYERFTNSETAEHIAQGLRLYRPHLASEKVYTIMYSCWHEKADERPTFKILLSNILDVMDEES
Sequence of Epidermal growth factor receptor (Homo sapiens), P00533 [L858R] (P00533 whole entry L858R): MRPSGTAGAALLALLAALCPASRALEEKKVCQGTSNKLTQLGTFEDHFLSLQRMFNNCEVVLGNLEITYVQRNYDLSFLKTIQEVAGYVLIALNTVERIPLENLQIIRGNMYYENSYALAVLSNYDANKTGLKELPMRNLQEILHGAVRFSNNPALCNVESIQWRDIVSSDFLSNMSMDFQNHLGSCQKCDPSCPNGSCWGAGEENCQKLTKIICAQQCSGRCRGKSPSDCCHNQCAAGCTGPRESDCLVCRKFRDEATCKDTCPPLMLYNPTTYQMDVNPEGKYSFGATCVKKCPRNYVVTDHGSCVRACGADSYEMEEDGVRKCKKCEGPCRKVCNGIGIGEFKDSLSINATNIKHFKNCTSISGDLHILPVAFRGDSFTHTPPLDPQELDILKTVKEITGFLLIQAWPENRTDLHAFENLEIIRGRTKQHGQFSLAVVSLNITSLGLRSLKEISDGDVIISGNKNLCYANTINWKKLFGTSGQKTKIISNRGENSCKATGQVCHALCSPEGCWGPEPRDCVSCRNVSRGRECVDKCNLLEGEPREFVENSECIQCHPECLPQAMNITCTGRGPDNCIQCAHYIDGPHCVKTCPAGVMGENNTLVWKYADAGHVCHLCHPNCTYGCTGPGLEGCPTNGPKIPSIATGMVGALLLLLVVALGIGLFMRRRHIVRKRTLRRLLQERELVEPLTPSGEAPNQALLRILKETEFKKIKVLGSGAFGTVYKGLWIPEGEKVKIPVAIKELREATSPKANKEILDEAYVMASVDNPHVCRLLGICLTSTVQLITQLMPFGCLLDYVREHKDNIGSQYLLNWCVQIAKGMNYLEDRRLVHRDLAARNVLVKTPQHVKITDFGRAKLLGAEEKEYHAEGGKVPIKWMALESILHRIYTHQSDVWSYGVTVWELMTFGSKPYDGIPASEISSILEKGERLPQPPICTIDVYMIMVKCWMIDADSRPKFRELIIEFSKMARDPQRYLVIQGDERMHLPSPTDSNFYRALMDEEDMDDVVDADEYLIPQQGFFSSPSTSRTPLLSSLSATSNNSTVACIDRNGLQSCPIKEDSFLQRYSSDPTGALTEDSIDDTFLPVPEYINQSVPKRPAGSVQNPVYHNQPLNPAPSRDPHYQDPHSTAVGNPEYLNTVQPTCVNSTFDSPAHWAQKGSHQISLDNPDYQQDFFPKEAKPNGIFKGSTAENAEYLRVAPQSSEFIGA

With `CN(C)C(=O)O[C@H]1CN[C@H](C#Cc2cc3ncnc(Nc4ccc(OCc5cccc(F)c5)c(Cl)c4)c3s2)C1`, the inhibition is -1.68% in experiment [1]; 2.47% in experiment [2]; 4.23% in experiment [3]; -3.39% in experiment [4]; 3.3% in [5]; 5.52% in experiment [6]. Further, the inhibition in experiment [7] is 4.14%; in experiment [8], -1.08%; in experiment [9], 0.74%; in [10], 0.6%; in [11], 2.76%; in experiment [12], 1.62%. Also, the inhibition in experiment [13] is 1.98%.

On to `CCS(=O)(=O)c1ccc(OC)c(Nc2nccc(N(C)c3ccc4c(C)n[nH]c4c3)n2)c1`, for which the inhibition in experiment [1] is -3.9%; in [2], 15.4%; in [3], 67.5%; in experiment [4], 3.66%; in experiment [5], 23.2%; in experiment [6] it was 18.8%. Besides, the inhibition in experiment [7] is 79.3%; in experiment [8], 2.21%; in [9] it was 27.1%; in experiment [10], 1.43%; in experiment [11], 15.2%; in experiment [12], -0.23%. Moreover, the inhibition was -2.28% in experiment [13]; 7.37% in experiment [14]; 35.2% in experiment [15]; 7.56% in experiment [16]; 43.1% in [17]; 7.97% in experiment [18]. For the same compound, the inhibition came out at 31.4% in experiment [19] and 4.42% in [20].

In the case of `COC(=O)c1ccc2c(c1)C(=Cc1cc(Br)c(O)c(Br)c1)C(=O)N2`, the inhibition in [1] is -4.28%; in [2], 3.19%; in [3], 11.6%; in experiment [4], 3.04%; in [5] it was 7.64%; in [6], 2.4%. Moreover, the inhibition in experiment [7] was 6.95%; in experiment [8], -1.29%; in experiment [9], 0.81%; in experiment [10], -0.27%; in [11], 5.89%; in experiment [12] it was 2.18%. The inhibition in experiment [13] is 7.08%; in [14], 3.97%; in experiment [15], 2.76%; in [16], -1.26%; in [17] it was 11.3%; in experiment [18], 0.68%. The inhibition in experiment [19] came out at 4.11%; in experiment [20], 0.31%.

As to `COc1ccc(-c2nn3ncccc3c2-c2ccnc(Nc3cccc(C(F)(F)F)c3)n2)cc1`, the inhibition in [1] is -2.69%; in [2], 2.61%; in experiment [3], 7.74%; in experiment [4], 2.37%; in experiment [5], -4.27%; in experiment [6], 2.5%. Further, the inhibition in experiment [7] was 17.9%; in experiment [8], 0.09%; in experiment [9] it was 1.7%; in [10] it was 2.1%; in experiment [11] it was 7.02%; in experiment [12] it was 2.63%. Moreover, the inhibition in experiment [13] was 22%; in experiment [14] it was 9.51%; in experiment [15], 19.1%; in [16], 4.1%; in experiment [17], 21.7%; in experiment [18], 2.85%. The figures for the inhibition in experiment [19] and in experiment [20] were 11.8% and 1%, respectively.

On to `CCn1c(-c2nonc2N)nc2c(C#CC(C)(C)O)nc(OCCNC)cc21`, for which the inhibition in experiment [1] is -6.1%; in experiment [2] it was 1.45%; in experiment [3] it was 3.35%; in [4], 3.16%; in experiment [5], 6.56%; in experiment [6] it was 5.42%. Moreover, the inhibition in experiment [7] is 3.09%; in experiment [8], -1.33%; in experiment [9] it was -0.61%; in experiment [10], 1.36%; in experiment [11], 5.91%; in [12] it was 1.73%. Besides, the inhibition in [13] worked out at 2.04%; in [14] it was 0.82%; in experiment [15], 0.07%; in [16], 1.22%; in [17], 3.32%; in experiment [18], 1.91%. Also, the inhibition in [19] turned out to be 2.32%; in [20] it was 1.88%.

As to `Cc1ccc(Nc2ccnc(Nc3cccc(C(N)=O)c3)n2)cc1O`, the inhibition in [1] worked out at 0.42%; in [2], 11.8%; in experiment [3], 71.2%; in experiment [4] it was 14.1%; in experiment [5], 56.7%; in experiment [6] it was 48.9%. In addition, the inhibition was determined as 91.5% in [7]; 3.4% in experiment [8]; 29.1% in experiment [9]; 10.8% in experiment [10]; 35.4% in experiment [11]; 5.32% in [12]. For the same compound, the inhibition is 30% in experiment [13]; -1.74% in [14]; 11.7% in [15]; 5.83% in experiment [16]; 32% in [17]; 4.18% in experiment [18]. Also, the inhibition is 13% in experiment [19] and 3.21% in experiment [20].

For `Cc1ccc(NC(=O)CC2CC2)cc1-c1ccc(C(=O)NCC2CC2)cc1`, the inhibition in [1] was -1.55%; in experiment [2] it was 2.42%; in experiment [3], 2.73%; in [4], 1.08%; in [5], 5.01%; in experiment [6] it was 4.58%. Besides, the inhibition is 5.79% in [7]; 1.4% in [8]; 2.39% in experiment [9]; 4.41% in experiment [10]; 5.95% in experiment [11]; 2.18% in experiment [12]. For the same compound, the inhibition in experiment [13] worked out at 5.56%; in experiment [14], 0.19%; in [15] it was 2.75%; in [16], 3.95%; in experiment [17], 4.15%; in experiment [18], 1.88%. The inhibition came to 4.52% in [19] and 2.03% in [20].

The values above are taken from ChEMBL document CHEMBL1961873, “Compounds: GSK PKIS; Assays: Nanosyn kinase panel” (2012).
